Source: PubChem BioAssay (NCATS)
Inconclusive results are not listed. A call without a number means that no potency is given here. Calls of active or inactive are those of the source. The call rests on the fitted dose curve; in most records, active means well fitted inhibition curve with a large enough effect; inconclusive means small, poorly fitted or top-dose-only effect; inactive means flat fitted curve, though single readings scatter.

target: Voltage-gated inwardly rectifying potassium channel KCNH2 (Homo sapiens) (UniProt Q12809); experiment: qHTS Assay for Small Molecule Inhibitors of the Human hERG Channel Activity (AID 588834); settings: U2OS BacMam hERG, FluxOR thallium flux fluorescence; series mostly up to 46.1 µM;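 further: lower thallium flux fluorescence means stronger hERG block; nearly all actives have a fitted effect of over 50% in size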; further: potency means the concentration at half of the fitted maximal effect
Sequence (Q12809 whole entry, looked up): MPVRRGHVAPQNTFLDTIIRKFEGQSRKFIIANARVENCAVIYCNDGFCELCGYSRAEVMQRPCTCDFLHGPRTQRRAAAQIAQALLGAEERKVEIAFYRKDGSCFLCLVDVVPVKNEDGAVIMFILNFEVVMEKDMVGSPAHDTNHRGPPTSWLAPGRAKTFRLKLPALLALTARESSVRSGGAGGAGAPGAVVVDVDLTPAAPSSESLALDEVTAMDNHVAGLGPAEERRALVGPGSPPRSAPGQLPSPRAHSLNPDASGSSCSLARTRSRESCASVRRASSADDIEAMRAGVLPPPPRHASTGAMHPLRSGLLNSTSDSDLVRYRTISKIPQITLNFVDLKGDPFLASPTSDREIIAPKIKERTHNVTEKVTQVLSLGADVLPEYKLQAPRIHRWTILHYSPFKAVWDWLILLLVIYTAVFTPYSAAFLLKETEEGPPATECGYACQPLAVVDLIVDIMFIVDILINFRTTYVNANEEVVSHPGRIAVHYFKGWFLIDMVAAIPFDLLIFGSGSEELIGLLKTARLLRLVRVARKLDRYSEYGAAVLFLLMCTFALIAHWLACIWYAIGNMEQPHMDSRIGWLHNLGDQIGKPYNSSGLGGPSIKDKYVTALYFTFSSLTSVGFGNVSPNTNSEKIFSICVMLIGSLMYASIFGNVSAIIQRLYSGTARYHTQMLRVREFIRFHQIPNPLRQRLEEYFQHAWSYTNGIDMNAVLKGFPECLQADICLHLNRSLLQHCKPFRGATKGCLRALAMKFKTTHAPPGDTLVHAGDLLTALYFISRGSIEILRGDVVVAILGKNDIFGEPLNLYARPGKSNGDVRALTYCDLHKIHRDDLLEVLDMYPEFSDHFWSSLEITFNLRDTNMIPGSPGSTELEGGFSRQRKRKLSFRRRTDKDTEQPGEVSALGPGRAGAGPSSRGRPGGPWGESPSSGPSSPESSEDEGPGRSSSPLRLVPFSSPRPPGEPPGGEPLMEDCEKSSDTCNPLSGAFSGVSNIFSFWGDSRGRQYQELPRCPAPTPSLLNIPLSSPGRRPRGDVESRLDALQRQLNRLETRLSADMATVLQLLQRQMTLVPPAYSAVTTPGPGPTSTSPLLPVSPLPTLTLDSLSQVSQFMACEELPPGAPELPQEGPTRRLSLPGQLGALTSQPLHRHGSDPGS
How it was run: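 Blockade is seen as reduced FluxOR thallium-flux fluorescence in U2OS cells expressing hERG from a BacMam construct, in Opti-MEM with 2% FCS. Concentration-response data fitted to the Hill equation for AC50.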

Compound	Potency
CNC(=O)c1cc(Oc2ccc(NC(=O)Nc3ccc(Cl)c(C(F)(F)F)c3)cc2)ccn1	7.08 µM (active)
C[C@@H]1CN(c2c(F)c(N)c3c(=O)c(C(=O)O)cn(C4CC4)c3c2F)C[C@H](C)N1	inactive
O=C(O)c1cccnc1	inactive
COc1ccccc1OCC(O)COC(N)=O (stereo not drawn)	inactive
CNNCc1ccc(C(=O)NC(C)C)cc1	inactive
CCCc1nc(C)c2c(=O)[nH]c(-c3cc(S(=O)(=O)N4CCN(CC)CC4)ccc3OCC)nn12	inactive
CCC(C)(C)c1ccc(CC(C)CN2C[C@@H](C)O[C@@H](C)C2)cc1 (stereo partly drawn)	12.6 µM (active)
Cc1onc(-c2ccccc2Cl)c1C(=O)N[C@@H]1C(=O)N2[C@@H]1SC(C)(C)[C@@H]2C(=O)O	inactive
C#CCN[C@@H]1CCc2ccccc21	inactive
Clc1ccccc1CN1CCc2sccc2C1	14.1 µM (active)
NS(=O)(=O)c1cc2c(cc1Cl)NC(C(Cl)Cl)NS2(=O)=O (stereo not drawn)	inactive
Cn1c(=O)c2c(ncn2CC(O)CO)n(C)c1=O (stereo not drawn)	inactive
Oc1c(Cl)cc(Cl)c2cccnc12	inactive
CCN[C@H]1C[C@H](C)S(=O)(=O)c2sc(S(N)(=O)=O)cc21	inactive
Cc1oc(=O)oc1CN1CCN(c2cc3c(cc2F)c(=O)c(C(=O)O)c2n3C(C)S2)CC1 (stereo not drawn)	inactive
CO[C@@]12[C@H](COC(N)=O)C3=C(C(=O)C(C)=C(N)C3=O)N1C[C@@H]1N[C@@H]12	inactive
C[C@@H]1C[C@H]2[C@@H]3CCC4=CC(=O)C=C[C@]4(C)[C@@]3(Cl)[C@@H](O)C[C@]2(C)[C@@]1(OC(=O)c1ccco1)C(=O)CCl	5.01 µM (active)

Compound	Potency
CN(Cc1cc(Br)cc(Br)c1N)C1CCCCC1	3.16 µM (active)
CN1CCN(c2c(F)cc3c(=O)c(C(=O)O)cn(CCF)c3c2F)CC1	inactive
NC(=O)c1cccnc1	inactive
CN(C)CCc1c[nH]c2ccc(C[C@H]3COC(=O)N3)cc12	inactive
COc1nc(N)nc2c1ncn2[C@@H]1O[C@H](CO)[C@@H](O)[C@@H]1O	inactive
CC(=O)[C@H]1CC[C@H]2[C@@H]3CC=C4C[C@@H](O)CC[C@]4(C)[C@H]3CC[C@]12C	inactive
O=S(=O)(c1cccc2cnccc12)N1CCCNCC1	inactive
O=S(=O)(O)CCS	inactive
Nc1nc(F)nc2c1ncn2[C@@H]1O[C@H](CO)[C@@H](O)[C@@H]1O	inactive
CCOC(=O)[C@H](CCc1ccccc1)N[C@H]1CS[C@H](c2cccs2)CN(CC(=O)O)C1=O	inactive
COC(c1ccccc1)(c1ccccc1)[C@H](Oc1nc(C)cc(C)n1)C(=O)O	inactive
COc1cccc(N(C)C(=S)Oc2ccc3c(c2)CCCC3)n1	3.16 µM (active)
COc1cnc(NS(=O)(=O)c2ccc(N)cc2)nc1	inactive
CC(C)(C)NC(=O)[C@H]1CC[C@H]2[C@@H]3CC[C@H]4NC(=O)C=C[C@]4(C)[C@H]3CC[C@]12C	inactive
Nc1nc(N)nc(-c2cc(Cl)ccc2Cl)n1	inactive
CCC(=O)O[C@]1(C(=O)SCF)[C@H](C)C[C@H]2[C@@H]3C[C@H](F)C4=CC(=O)C=C[C@]4(C)[C@@]3(F)[C@@H](O)C[C@@]21C	inactive
CO[C@@H]1[C@@H](OC(N)=O)[C@@H](O)[C@H](Oc2ccc3c(O)c(NC(=O)c4ccc(O)c(CC=C(C)C)c4)c(=O)oc3c2C)OC1(C)C	inactive

target: Luciferin 4-monooxygenase (Photinus pyralis) (UniProt P08659); experiment: Biochemical firefly luciferase enzyme assay for NPC (AID 624030);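 further: purified P. pyralis luciferase at 10 nM with luciferin and ATP substrate; nearly all actives have a fitted effect of over 70% in size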; settings: purified P. pyralis luciferase, luminescence, 5 min; series mostly up to 58.6 µM
Sequence (P08659 whole entry, looked up): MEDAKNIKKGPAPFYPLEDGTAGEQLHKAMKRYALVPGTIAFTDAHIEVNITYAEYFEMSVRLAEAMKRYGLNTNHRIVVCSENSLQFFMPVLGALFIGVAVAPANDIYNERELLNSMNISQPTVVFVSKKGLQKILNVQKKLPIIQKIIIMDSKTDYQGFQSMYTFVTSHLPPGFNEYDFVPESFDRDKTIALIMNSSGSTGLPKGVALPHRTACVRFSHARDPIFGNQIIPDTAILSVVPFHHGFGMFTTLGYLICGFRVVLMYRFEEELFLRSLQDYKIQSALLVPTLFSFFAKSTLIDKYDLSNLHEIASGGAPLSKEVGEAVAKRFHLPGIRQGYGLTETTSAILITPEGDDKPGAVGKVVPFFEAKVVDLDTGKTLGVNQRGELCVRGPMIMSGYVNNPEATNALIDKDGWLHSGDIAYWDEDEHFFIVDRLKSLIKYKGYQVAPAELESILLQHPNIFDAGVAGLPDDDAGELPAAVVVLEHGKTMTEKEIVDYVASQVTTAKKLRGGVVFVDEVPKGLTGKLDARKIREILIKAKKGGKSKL
How it was run: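 Purified P. pyralis luciferase at 10 nM in 50 mM Tris Acetate (final), luminescence read within 5 minutes of enzyme addition to compounds. Activity normalised to PTC124 versus DMSO; concentration-response curves classed by r2, magnitude and activity.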

Compound	Potency
CNC(=O)c1cc(Oc2ccc(NC(=O)Nc3ccc(Cl)c(C(F)(F)F)c3)cc2)ccn1	inactive
O=C(O)c1cccnc1	inactive
CNNCc1ccc(C(=O)NC(C)C)cc1	inactive
CCCc1nc(C)c2c(=O)[nH]c(-c3cc(S(=O)(=O)N4CCN(CC)CC4)ccc3OCC)nn12	inactive
CCC(C)(C)c1ccc(CC(C)CN2C[C@@H](C)O[C@@H](C)C2)cc1 (stereo partly drawn)	inactive
C#CCN[C@@H]1CCc2ccccc21	inactive
Clc1ccccc1CN1CCc2sccc2C1	inactive
Oc1c(Cl)cc(Cl)c2cccnc12	inactive
Cc1oc(=O)oc1CN1CCN(c2cc3c(cc2F)c(=O)c(C(=O)O)c2n3C(C)S2)CC1 (stereo not drawn)	inactive
CN(Cc1cc(Br)cc(Br)c1N)C1CCCCC1	inactive
CN1CCN(c2c(F)cc3c(=O)c(C(=O)O)cn(CCF)c3c2F)CC1	inactive
NC(=O)c1cccnc1	inactive
COc1nc(N)nc2c1ncn2[C@@H]1O[C@H](CO)[C@@H](O)[C@@H]1O	inactive
O=S(=O)(c1cccc2cnccc12)N1CCCNCC1	inactive
O=S(=O)(O)CCS	inactive
CCOC(=O)[C@H](CCc1ccccc1)N[C@H]1CS[C@H](c2cccs2)CN(CC(=O)O)C1=O	inactive
COc1cccc(N(C)C(=S)Oc2ccc3c(c2)CCCC3)n1	inactive
COc1cnc(NS(=O)(=O)c2ccc(N)cc2)nc1	inactive
Nc1nc(N)nc(-c2cc(Cl)ccc2Cl)n1	inactive
